The full data set covers some 7,900 targets. This sample favours those with a hit. About 0.6% of all pairs of compound and target were hits.
How the values were obtained:
Experiment in all cases: log2 fold change, soluble protein after heating vs DMSO (PISA); higher = thermal stabilisation; K562 cells, 10 uM, 30 min; active = over 0.2 and 3.5 SD of the protein, either way, in both replicates (recomputed)
[1] = compound: COC1=CC=C(C=C1)CN2C=CC3=C2C=C(C=C3)C(=O)NO
How it was run: (§1)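 K562 cells at 2×10^6 cells/mL were treated with 10 μM compound for 30 min. Aliquots were heated for 3 min across 48°C-58°C, pooled, and extracted in PBS with 0.5% NP-40 at 4°C; soluble protein was the supernatant after 21,000xg for 90 min. Soluble protein was quantified by TMTpro 16plex LC-MS/MS with channel sums equalised, and reported as log2 fold change in thermal stability against DMSO controls, with values from duplicates.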

zotarolimus = compound: CO[C@H]1C[C@@H]2CC[C@@H](C)[C@@](O)(O2)C(=O)C(=O)N2CCCC[C@H]2C(=O)O[C@H]([C@H](C)C[C@@H]2CC[C@H](n3cnnn3)[C@H](OC)C2)CC(=O)[C@H](C)/C=C(\C)[C@@H](O)[C@@H](OC)C(=O)[C@H](C)C[C@H](C)/C=C/C=C/C=C/1C [zotarolimus]
How it was run: as §1

idasanutlin = compound: COc1cc(C(=O)O)ccc1NC(=O)[C@@H]1N[C@@H](CC(C)(C)C)[C@](C#N)(c2ccc(Cl)cc2F)[C@H]1c1cccc(Cl)c1F [idasanutlin]
How it was run: as §1

alisertib = compound: COc1cc(Nc2ncc3c(n2)-c2ccc(Cl)cc2C(c2c(F)cccc2OC)=NC3)ccc1C(=O)O [alisertib]
How it was run: as §1

[2] = compound: COc1cc2nc(-c3cc(F)ccc3O)nc(N[C@@H]3CNC[C@H]3C(C)(C)O)c2cc1OC
How it was run: as §1

gefitinib = compound: COc1cc2ncnc(Nc3ccc(F)c(Cl)c3)c2cc1OCCCN1CCOCC1 [gefitinib]
How it was run: as §1

[3] = compound: COc1cccc2cc(-c3nc([C@H]4CC[C@H](C(=O)O)CC4)n4ncnc(N)c34)[nH]c12
How it was run: as §1

lapatinib = compound: CS(=O)(=O)CCNCc1ccc(-c2ccc3ncnc(Nc4ccc(OCc5cccc(F)c5)c(Cl)c4)c3c2)o1 [lapatinib]
How it was run: as §1

pictilisib = compound: CS(=O)(=O)N1CCN(Cc2cc3nc(-c4cccc5[nH]ncc45)nc(N4CCOCC4)c3s2)CC1 [pictilisib]
How it was run: as §1

filanesib = compound: CON(C)C(=O)N1N=C(c2cc(F)ccc2F)S[C@@]1(CCCN)c1ccccc1 [filanesib]
How it was run: as §1

Measured: log2 fold change

CEMIP2 (UniProt Q9UHN6)
Sequence of UniProt Q9UHN6 (Q9UHN6 whole entry, looked up): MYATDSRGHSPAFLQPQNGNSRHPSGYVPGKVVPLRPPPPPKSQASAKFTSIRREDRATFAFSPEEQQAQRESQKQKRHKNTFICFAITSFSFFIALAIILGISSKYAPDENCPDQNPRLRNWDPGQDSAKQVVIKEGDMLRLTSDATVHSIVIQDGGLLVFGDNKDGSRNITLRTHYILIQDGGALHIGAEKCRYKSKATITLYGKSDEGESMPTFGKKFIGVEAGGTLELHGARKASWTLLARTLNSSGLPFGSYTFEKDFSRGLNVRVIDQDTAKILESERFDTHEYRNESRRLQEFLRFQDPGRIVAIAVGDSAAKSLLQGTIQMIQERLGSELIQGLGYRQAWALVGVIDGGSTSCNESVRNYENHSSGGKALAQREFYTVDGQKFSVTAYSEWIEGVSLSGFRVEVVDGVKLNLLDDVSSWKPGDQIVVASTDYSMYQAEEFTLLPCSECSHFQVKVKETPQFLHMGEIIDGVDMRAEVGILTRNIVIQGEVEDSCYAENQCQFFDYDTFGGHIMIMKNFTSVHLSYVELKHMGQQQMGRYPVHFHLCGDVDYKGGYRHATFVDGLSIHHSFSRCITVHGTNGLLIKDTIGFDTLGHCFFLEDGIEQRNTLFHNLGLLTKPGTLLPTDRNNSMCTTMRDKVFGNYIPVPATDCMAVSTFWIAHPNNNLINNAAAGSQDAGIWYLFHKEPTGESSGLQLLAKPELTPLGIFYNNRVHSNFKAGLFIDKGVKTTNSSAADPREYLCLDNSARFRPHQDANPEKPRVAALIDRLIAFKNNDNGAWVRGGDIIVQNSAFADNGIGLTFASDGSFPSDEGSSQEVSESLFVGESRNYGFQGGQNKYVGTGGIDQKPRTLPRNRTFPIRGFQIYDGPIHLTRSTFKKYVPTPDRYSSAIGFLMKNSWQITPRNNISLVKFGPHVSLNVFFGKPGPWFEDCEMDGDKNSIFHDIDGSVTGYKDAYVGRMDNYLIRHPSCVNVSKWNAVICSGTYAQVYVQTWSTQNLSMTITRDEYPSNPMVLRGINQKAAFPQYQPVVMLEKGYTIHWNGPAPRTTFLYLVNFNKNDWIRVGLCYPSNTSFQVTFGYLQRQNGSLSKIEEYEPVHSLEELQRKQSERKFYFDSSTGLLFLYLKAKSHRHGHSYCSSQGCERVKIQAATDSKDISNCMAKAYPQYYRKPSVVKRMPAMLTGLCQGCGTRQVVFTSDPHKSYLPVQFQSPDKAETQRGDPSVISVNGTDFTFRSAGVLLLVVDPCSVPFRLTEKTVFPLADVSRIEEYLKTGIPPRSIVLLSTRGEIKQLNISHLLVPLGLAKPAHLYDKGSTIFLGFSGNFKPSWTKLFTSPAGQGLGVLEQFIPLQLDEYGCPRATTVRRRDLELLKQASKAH
inactive: [1] -0.018 | zotarolimus 0.008 | idasanutlin 0.021 | alisertib 0.202 | [2] 0.121 | gefitinib 0.072 | [3] 0.135 | lapatinib 0.026 | pictilisib 0.097

CLPTM1L (UniProt G5E9Z2)
inactive: filanesib -0.235 | zotarolimus -0.101 | idasanutlin -0.446 | alisertib -0.199 | gefitinib -0.142 | [3] 0.099

CCND3 (UniProt P30281)
Sequence of UniProt P30281 (P30281 whole entry, looked up): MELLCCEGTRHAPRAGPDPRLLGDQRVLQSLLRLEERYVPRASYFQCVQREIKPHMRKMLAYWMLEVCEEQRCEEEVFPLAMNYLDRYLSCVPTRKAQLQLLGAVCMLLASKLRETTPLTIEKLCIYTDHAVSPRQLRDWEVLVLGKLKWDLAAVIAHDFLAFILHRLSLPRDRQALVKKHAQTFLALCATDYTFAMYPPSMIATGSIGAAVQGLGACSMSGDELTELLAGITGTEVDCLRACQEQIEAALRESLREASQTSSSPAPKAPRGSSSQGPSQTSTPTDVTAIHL
inactive: zotarolimus -0.035 | idasanutlin -0.036 | alisertib -0.043 | [2] -0.276 | [3] 0.012 | lapatinib 0.083 | pictilisib 0.03

CNN1 (UniProt P51911)
Sequence of UniProt P51911 (P51911 whole entry, looked up): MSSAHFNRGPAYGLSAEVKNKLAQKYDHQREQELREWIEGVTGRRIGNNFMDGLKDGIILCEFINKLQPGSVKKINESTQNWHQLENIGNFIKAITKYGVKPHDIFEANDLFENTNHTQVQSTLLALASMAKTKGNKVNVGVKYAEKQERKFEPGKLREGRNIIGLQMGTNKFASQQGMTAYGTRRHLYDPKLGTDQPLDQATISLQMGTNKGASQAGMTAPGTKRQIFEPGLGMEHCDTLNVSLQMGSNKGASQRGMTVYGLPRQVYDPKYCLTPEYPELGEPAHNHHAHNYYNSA
inactive: filanesib -0.051 | zotarolimus 0.047 | idasanutlin -0.048 | alisertib -0.055 | [2] 0.182 | gefitinib -0.14 | [3] 0.059 | lapatinib -0.068 | pictilisib 0.172

CASK (UniProt O14936)
inactive: [1] 0.046 | idasanutlin -0.031

CARD9 (UniProt Q9H257)
inactive: [1] -0.062 | idasanutlin 0.169

CDK19 (UniProt Q9BWU1)
Sequence of UniProt Q9BWU1 (Q9BWU1 whole entry, looked up): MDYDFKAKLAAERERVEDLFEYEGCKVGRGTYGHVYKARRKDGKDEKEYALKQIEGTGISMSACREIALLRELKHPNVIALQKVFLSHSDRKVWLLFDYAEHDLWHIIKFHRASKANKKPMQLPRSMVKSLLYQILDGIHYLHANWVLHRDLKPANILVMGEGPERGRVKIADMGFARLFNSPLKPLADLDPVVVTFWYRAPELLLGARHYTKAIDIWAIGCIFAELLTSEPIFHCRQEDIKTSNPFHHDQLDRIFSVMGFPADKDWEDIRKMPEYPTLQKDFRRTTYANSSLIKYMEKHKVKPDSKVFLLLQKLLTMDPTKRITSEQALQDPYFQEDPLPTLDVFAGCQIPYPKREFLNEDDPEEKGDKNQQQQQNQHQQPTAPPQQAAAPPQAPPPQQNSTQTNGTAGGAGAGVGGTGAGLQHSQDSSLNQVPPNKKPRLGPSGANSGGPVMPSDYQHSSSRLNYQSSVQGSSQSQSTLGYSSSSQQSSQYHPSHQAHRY
inactive: filanesib 0.154 | zotarolimus -0.069 | idasanutlin -0.161 | alisertib 0.234 | [2] 0.138 | gefitinib -0.095 | [3] -0.045 | lapatinib -0.192 | pictilisib 0.073

CFAP58 (UniProt Q5T655)
inactive: alisertib -0.156 | [2] 0 | [3] 0.032 | lapatinib 0.001 | pictilisib 0.122

CSNK1A1 isoform 3 (UniProt P48729)
Sequence of UniProt P48729 (P48729 whole entry, looked up): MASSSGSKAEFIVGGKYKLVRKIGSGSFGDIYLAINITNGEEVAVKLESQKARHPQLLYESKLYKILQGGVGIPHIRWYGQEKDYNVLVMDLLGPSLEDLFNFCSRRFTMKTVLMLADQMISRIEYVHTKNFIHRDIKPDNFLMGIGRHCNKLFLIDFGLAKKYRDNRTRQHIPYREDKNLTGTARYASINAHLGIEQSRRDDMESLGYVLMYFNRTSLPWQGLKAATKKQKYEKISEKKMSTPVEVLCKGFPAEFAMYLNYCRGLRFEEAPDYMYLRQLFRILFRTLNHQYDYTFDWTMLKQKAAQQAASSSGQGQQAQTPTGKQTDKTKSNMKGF
inactive: [2] -0.006 | [3] 0.091 | lapatinib 0.129

CKS2 (UniProt P33552)
Sequence of UniProt P33552 (P33552 whole entry, looked up): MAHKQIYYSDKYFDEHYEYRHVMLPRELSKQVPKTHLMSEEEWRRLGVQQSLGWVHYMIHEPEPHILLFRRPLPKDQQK
inactive: idasanutlin 0.193 | alisertib -0.029 | [2] 0.184 | gefitinib 0.093 | [3] 0.14 | lapatinib -0.036 | pictilisib -0.666

CCNL1 (UniProt Q9UK58)
inactive: alisertib 0.119 | [3] 0.167

CLCN5 isoform 2 (UniProt P51795)
inactive: [1] -0.011 | zotarolimus -0.004 | gefitinib 0.011

CREB3L2 (UniProt Q70SY1)
Sequence of UniProt Q70SY1 (Q70SY1 whole entry, looked up): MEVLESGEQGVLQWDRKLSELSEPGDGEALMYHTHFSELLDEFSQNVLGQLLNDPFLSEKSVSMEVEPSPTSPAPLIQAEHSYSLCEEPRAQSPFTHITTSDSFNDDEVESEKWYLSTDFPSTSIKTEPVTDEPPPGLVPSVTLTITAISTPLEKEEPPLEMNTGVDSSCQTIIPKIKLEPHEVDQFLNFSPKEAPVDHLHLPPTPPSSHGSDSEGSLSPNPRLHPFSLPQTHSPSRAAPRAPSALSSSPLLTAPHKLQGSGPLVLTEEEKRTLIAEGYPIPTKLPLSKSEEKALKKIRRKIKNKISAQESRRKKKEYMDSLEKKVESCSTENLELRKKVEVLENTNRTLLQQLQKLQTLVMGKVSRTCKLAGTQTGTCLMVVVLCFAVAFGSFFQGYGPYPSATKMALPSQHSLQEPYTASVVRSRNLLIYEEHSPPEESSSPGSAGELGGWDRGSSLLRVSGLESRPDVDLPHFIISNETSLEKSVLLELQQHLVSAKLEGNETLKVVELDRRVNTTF
inactive: [1] 0.584 | zotarolimus 0.042 | idasanutlin 0.045 | alisertib -0.022 | gefitinib -0.154 | [3] 0.176

CNN3 (UniProt Q15417)
Sequence of UniProt Q15417 (Q15417 whole entry, looked up): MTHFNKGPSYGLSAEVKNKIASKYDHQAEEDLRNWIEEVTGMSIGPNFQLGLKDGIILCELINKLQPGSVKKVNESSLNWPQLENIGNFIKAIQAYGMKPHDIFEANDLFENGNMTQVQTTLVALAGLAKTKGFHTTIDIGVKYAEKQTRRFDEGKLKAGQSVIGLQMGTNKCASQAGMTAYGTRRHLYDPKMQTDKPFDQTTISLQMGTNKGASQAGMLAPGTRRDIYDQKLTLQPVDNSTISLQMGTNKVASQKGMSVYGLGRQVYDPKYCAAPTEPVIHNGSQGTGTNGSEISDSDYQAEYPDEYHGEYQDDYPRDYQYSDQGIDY
inactive: filanesib -0.006 | zotarolimus 0.005 | idasanutlin -0.04 | alisertib -0.031 | [2] 0.111 | gefitinib 0.026 | [3] -0.026 | lapatinib -0.032 | pictilisib 0.04

CHPT1 (UniProt Q8WUD6)
inactive: filanesib -0.345 | zotarolimus -0.017 | idasanutlin -0.018 | alisertib -0.136 | [2] -0.009 | gefitinib 0.013 | [3] -0.015 | lapatinib 0.159 | pictilisib -0.096

CRMP1 isoform 2 (UniProt Q14194)
Sequence of UniProt Q14194 (Q14194 whole entry, looked up): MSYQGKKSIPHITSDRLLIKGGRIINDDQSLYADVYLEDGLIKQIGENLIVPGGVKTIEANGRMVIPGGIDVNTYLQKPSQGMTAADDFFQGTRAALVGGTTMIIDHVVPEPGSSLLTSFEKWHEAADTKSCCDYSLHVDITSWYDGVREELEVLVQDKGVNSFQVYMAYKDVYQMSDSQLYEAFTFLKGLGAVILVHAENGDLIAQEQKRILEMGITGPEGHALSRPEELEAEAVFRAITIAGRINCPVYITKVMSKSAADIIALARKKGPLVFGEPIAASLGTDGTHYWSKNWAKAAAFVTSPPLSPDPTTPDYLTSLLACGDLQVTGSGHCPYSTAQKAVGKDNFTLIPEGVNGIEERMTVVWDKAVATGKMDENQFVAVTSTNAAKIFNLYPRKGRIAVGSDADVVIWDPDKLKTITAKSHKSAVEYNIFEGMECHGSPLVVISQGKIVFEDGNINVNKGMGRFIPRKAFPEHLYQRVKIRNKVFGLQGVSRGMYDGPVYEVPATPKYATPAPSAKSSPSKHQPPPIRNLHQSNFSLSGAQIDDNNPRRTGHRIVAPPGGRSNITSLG
inactive: filanesib 0.067 | zotarolimus -0.045 | idasanutlin 0.172 | gefitinib -0.407 | pictilisib 0.107

CLN8 (UniProt Q9UBY8)
inactive: filanesib 0.068 | zotarolimus 0.13 | idasanutlin -0.145 | alisertib 0.04 | [2] -0.019 | gefitinib 0.075 | [3] -0.015 | lapatinib 0.012

CEBPZOS (UniProt A8MTT3)
inactive: [1] 0.111 | idasanutlin -0.021 | alisertib -0.014 | [2] -0.085 | gefitinib 0.004 | [3] 0.098 | lapatinib -0.037 | pictilisib -0.045

CD68 (UniProt P34810)
inactive: filanesib 0.05 | alisertib -0.126 | [3] -0.025

CNRIP1 (UniProt Q96F85)
Sequence of UniProt Q96F85 (Q96F85 whole entry, looked up): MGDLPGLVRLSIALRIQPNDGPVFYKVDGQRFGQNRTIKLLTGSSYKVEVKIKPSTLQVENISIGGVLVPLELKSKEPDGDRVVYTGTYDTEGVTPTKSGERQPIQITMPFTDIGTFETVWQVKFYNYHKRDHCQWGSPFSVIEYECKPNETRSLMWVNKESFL
inactive: alisertib 0.075 | [2] 0.282 | gefitinib 0.002 | [3] -0.223 | lapatinib 0.054

CASP7 isoform 3 (UniProt P55210)
inactive: gefitinib 0.282 | pictilisib 0.234

CDK2AP2 (UniProt O75956)
inactive: [1] 0.078 | zotarolimus -0.022 | idasanutlin -0.043 | alisertib -0.019 | gefitinib -0.009 | [3] -0.11

CLN3 (UniProt Q13286)
Sequence of UniProt Q13286 (Q13286 whole entry, looked up): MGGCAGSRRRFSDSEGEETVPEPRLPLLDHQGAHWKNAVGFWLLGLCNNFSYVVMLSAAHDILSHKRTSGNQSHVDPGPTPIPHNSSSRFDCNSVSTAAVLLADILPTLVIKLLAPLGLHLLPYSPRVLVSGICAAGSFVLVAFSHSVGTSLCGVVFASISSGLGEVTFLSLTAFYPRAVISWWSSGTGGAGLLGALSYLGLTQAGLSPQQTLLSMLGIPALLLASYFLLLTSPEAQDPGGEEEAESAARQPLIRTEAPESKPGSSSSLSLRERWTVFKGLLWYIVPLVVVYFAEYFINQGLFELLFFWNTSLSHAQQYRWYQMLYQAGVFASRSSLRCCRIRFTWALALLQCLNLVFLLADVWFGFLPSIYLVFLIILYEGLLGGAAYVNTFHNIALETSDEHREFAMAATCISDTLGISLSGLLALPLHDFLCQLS
inactive: [1] 0.008 | zotarolimus -0.1 | alisertib 0 | [2] 0.08 | gefitinib -0.028 | [3] 0.139 | lapatinib -0.059

CORO2A (UniProt Q92828)
inactive: filanesib -0.035 | zotarolimus -0.049 | idasanutlin -0.071 | alisertib 0.035 | [2] -0.057 | gefitinib -0.097 | [3] -0.02 | lapatinib -0.011 | pictilisib -0.11

— the supplement of paper PMC10849652
